An excerpt weighted towards active compounds, which were near 0.83% of everything screened.
Menin MLL FP TR = displaces Texas Red mutant MLL peptide from human menin; Menin + Texas Red MLL mutant peptide, fluorescence polarization; Potency, µM (series often up to 61.6 µM), for the others: top-dose FP activity change, negative = inhibition, actives largely listed as inhibitors; hit rate 0.23% among 270,000; active means well fitted inhibition curve with a large enough effect in the polarisation, with a control signal flat, not every such curve was filed as active; inconclusive means small, poorly fitted or top-dose-only effect, or effect the other way, or a change in a side signal; inactive means no such curve, though single readings can be large or run the other way; the % refers to the polarisation; further: potency means the concentration at half of the fitted maximal effect; % of control where 0% means no effect
CtBP-E1A blk = inhibitors of CtBP/E1A interaction. hit rate 0.49% among 340,000. AlphaScreen GST-E1A/His-CtBP binding, 1536-well; active compounds read low. AID 651724. activity change, % (concentration not given with the values); further: on the % scale 0 is the no-effect control and ±100 the full control effect
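Protein mix (5X: 125 nM each GST-E1A, His-CtBP) was incubated with pinned compound 2 h at 37 deg C in dark, in 50 mM Tris pH 8.0 buffer with 300 mM NaCl. Glutathione donor and nickel acceptor beads followed; AlphaScreen signal read after 1 h.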
Six1-Eya2 blk = Six1/Eya2 interaction inhibition. activity change, % (concentration not given with the values). hit rate 0.56% among 360,000. AlphaScreen GST-Six1/His-Eya2 binding, biochemical; active compounds read low. AID 651725; further: on the % scale 0 is the no-effect control and ±100 the full control effect
Target sequence (O00167 whole entry, looked up): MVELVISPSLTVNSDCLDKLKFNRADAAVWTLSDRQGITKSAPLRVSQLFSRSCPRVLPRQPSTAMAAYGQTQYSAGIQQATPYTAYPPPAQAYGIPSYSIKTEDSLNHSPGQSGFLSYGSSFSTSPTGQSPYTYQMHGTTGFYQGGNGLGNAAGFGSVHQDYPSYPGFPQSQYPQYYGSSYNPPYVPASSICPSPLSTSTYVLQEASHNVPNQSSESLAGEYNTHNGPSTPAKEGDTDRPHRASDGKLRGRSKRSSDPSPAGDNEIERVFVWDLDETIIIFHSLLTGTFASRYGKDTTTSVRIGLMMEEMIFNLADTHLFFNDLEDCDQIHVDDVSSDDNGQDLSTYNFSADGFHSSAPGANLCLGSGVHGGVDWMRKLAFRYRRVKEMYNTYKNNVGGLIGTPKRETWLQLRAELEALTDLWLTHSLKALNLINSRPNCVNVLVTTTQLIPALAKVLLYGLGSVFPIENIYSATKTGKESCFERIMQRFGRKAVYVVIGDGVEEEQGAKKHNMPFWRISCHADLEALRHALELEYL
Target sequence (Q15475 whole entry, looked up): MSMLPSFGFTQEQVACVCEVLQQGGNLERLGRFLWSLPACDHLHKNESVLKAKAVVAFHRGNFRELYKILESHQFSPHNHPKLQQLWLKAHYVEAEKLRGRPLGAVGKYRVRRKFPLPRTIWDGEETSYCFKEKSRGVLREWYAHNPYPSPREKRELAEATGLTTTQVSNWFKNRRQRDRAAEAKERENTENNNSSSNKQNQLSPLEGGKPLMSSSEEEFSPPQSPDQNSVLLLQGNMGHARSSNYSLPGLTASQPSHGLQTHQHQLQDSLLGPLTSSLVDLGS
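Six1/Eya2 binding was read as AlphaScreen signal after compounds were pinned into GST-Six1 plus His-tagged Eya2 (5X stock 250/500 nM) in pH 8.0 Tris/NaCl/TCEP buffer, beads added, then incubated 1 h, 37 C, dark.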
GLS inh = inhibitors of human glutaminase (GLS); O94925; GLS enzymatic activity, qHTS titration; Potency, µM (top dose mostly 45.5 µM), without a hit: top-dose activity change, negative = inhibition, hits mostly inhibitors; hit rate 0.21% among 410,000; AID 624170; active means well fitted inhibition curve with a large enough effect; inconclusive means small, poorly fitted or top-dose-only effect, or another doubt; inactive means no such curve, though single readings can be large or run the other way; further: potency means the concentration at half of the fitted maximal effect; on the % scale 0 is the no-effect control and ±100 the full control effect
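hKGA; 45 mM KH2PO4 pH 8.2 + 0.02% Tween-20; cpd via pin tool; 1 mM Gln soln; GluOx/HRP/Amplex Red; RT 30 min; fluor. t0 & final.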
Menin-MLL FL inh = displaces fluorescein MLL peptide from human menin. Fluorescence polarization, fluorescein-MLL peptide displacement from menin. FP activity change, % at 61.4 µM. 290,000 tested, under 10 active. AID 1766; active means well fitted curve in the direction sought with a large enough effect in the polarisation, not every such curve was filed as active; inconclusive means small, poorly fitted or top-dose-only effect, or effect the other way, or a change in a side signal; inactive means no such curve, though single readings can be large or run the other way; the % refers to the polarisation; further: % of control where 0% means no effect
MLL CXXC-DNA inh = inhibitors of human MLL CXXC domain-DNA interaction. Potency, µM (doses to about 115 µM), without a hit: top-dose activity change, negative = inhibition, actives largely listed as inhibitors. hit rate 0.037% among 290,000. Q03164. MLL-CXXC / FITC-HOXA9 DNA fluorescence polarization; active means well fitted inhibition curve with a large enough effect in the polarisation, with a control signal flat, not every such curve was filed as active; inconclusive means small, poorly fitted or top-dose-only effect, or effect the other way, or a change in a side signal; inactive means no such curve, though single readings can be large or run the other way; the % refers to the polarisation; further: potency means the concentration at half of the fitted maximal effect
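Purified MLL-CXXC (added from a 7 uM solution) was preincubated 5 min at ambient with pinned compounds in 50 mM Tris-HCl pH 7.5, 50 mM NaCl, 1 mM DTT, 0.05% BSA. Fluorescein-labeled HOX-A9 DNA (50 nM solution) followed, 30 min, then polarization read.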
An asterisk follows results filed as active; ? = inconclusive; · = no result given; [ ] = dose if it differs, or a comment. Unless noted, no stated cut-off is given here; in the data, active means activity change below about -65%; inconclusive means mostly about -30% to -63%; inactive means weaker than that.

SMILES	Menin MLL FP TR	CtBP-E1A blk	Six1-Eya2 blk	GLS inh	Menin-MLL FL inh	MLL CXXC-DNA inh
Cc1ccc(C[C@H](C(=O)O)N2C(=O)c3ccc(C(=O)O)cc3C2=O)c(C)c1	11%	·	·	·	-6	·
COc1ccc(NC(=O)/C(C#N)=C/c2ccc(OCc3ccccc3F)cc2)cc1	18µM*	12	5	10%	10	6%
CS(=O)(=O)N1CCC[C@@]2(CCN(C(c3ccccc3)c3ccccc3)C2)C1	9%	·	·	·	5	·
Oc1ccccc1C=NNC(=S)NC1CC2C=CC1C2 (centres undefined)	·	?	-77*	22%	·	·
Oc1ccccc1-c1nc(NC2CCCC2)c2ccccc2n1	?	6	2	-1%	-25	0%
Cc1nc2ccc(C(=O)N/N=C/c3cc([N+](=O)[O-])ccc3O)cc2[nH]1	?	-92*	-92*	-5%	5	1%
CCOc1cccc(-c2nn3c(-c4cc(C)[nH]n4)nnc3s2)c1	?	-71*	?	13%	5	-15%
Cn1nc([N+](=O)[O-])nc1Sc1cccc2cccnc12	?	·	-90*	0%	0	1%
Oc1ccc(/C=N/NC(=S)N/N=C/c2ccc(O)cc2)cc1	?	-67*	?	-1%	-1	-2%
CN(O)/C=c1/ccc2c(n1)C(=O)C=CC=2	-3%	-96*	-93*	7%	5	-1%
COc1cc(NS(=O)(=O)c2ccc(N)cc2)nc(C)n1	·	·	·	-2%	·	·
COc1cc(OC)c2c(-c3ccccc3)cc(=O)oc2c1C(CCN1CCCC(C)C1)c1ccc(N(C)C)cc1 (centres undefined)	·	·	-67*	9%	5	2%
N#Cc1cccc(-c2nc3cnc(Nc4ccccc4)nc3n(C[C@H]3CCCO3)c2=O)c1	28µM*	·	·	·	?	·
Nc1nnnn1/N=C/c1ccc(Br)cc1	-7%	7	5	1%	2	25%
COC(=O)Cc1cc(=O)n(-c2nc3ccccc3[nH]2)[nH]1	21%	-86*	-92*	16%	7	-3%
CC[C@]1(c2ccccc2)NC(=O)NC1=O	0%	·	·	·	7	·
CC1CCN(S(=O)(=O)c2ccc3c(c2)N(CC(=O)NC(C)C)C(=O)CO3)CC1	·	·	·	-10%	·	·
O=C(Cn1ccc2cc(S(=O)(=O)N3CCCCCC3)ccc21)NCc1ccccc1Cl	·	·	·	14%	·	·
Cc1noc(C)c1-c1cc(Nc2ccccc2)ncn1	?	·	·	·	-1	·
COc1ccc(CNC(=O)c2cc3cccc4c3n2CC(C)S4)cc1OC (centres undefined)	·	·	·	4%	·	·
NC(=O)NC(CC(=O)NNC(=O)c1ccccn1)c1ccccc1Cl (centres undefined)	·	-79*	-65*	-5%	·	·
CN1c2cc3c(cc2N=C(c2ccc(C(=O)O)cc2)c2ccccc21)C(C)(C)CCC3(C)C	?	·	·	·	1	·
O=C1C=C(CO)OCC1=O	·	·	·	-1%	·	·
O=C(C[C@H]1C[C@@H]2c3cc(NC(=O)c4ccc5c(c4)OCO5)ccc3O[C@@H]2[C@H](CO)O1)NCc1cc(F)ccc1F	·	-67*	-70*	2%	·	·
O=C(NCCCN1CCN(c2cccc(Cl)c2)CC1)Nc1ccccc1C(F)(F)F	·	·	·	3%	·	·
SMILES	Menin MLL FP TR	CtBP-E1A blk	Six1-Eya2 blk	GLS inh	Menin-MLL FL inh	MLL CXXC-DNA inh
Oc1ccc(N=Nc2c(O)ccc3ccccc23)cc1	?	-75*	-70*	10%	1	?
COn1c(=O)c(=O)n(O)c2ccccc21	13%	10	17	15%	-2	-7%
CSc1ccc(CCNC(=O)Cn2ccc3cc(S(=O)(=O)N4CCCCCC4)ccc32)cc1	·	·	·	-18%	·	·
O=c1c2cc(F)ccc2sn1-c1ccccc1	·	-2	-3	7.1µM*	·	·
Cc1ccc(-n2nc(-c3ccco3)cc2C(=O)O)cc1	·	1	-21	11µM*	?	3%
CC(C)Nc1ccc(Nc2ccnc3cc4ccccc4cc23)cc1	·	-81*	-70*	-23%	4	?
CN(CC(=O)O)Cc1nc2ccccc2[nH]1	-13%	?	-76*	3%	-4	-11%
Cc1nc2ccccc2c(=O)n1NC(=O)/C=C/c1ccc(Br)cc1	-23%	-65*	-14	-1%	-2	-5%
CC(=O)[C@@]1(O)Cc2c(O)c3c(c(O)c2[C@H](O[C@H]2C[C@H](N)[C@H](O)[C@H](C)O2)C1)C(=O)c1ccccc1C3=O	·	·	·	27%	·	·
Cc1cccc(N(CC(O)Cn2c3ccccc3c3ccccc32)S(=O)(=O)c2ccc(F)cc2)c1 (centres undefined)	·	·	·	1%	·	·
CCOC(=O)C(NCc1ccccn1)(NC(=O)c1cccnc1)C(F)(F)F (centres undefined)	10%	0	-83*	3%	3	-6%
Cc1cncc(C(=O)O)[n+]1[O-]	2%	·	·	-1%	-8	-4%
CC(C)C[C@H](NC(=O)[C@H](CC(C)C)NC(=O)[C@H](Cc1ccc(O)cc1)NC(=O)CNC(=O)[C@H](C)NC(=O)[C@H](CO)NC(=O)[C@H](CC(N)=O)NC(=O)[C@H](CC(C)C)NC(=O)[C@@H](NC(=O)[C@H](Cc1c[nH]c2ccccc12)NC(=O)CN)[C@@H](C)O)C(=O)NCC(=O)N1CCC[C@H]1C(=O)N1CCC[C@H]1C(=O)N1CCC[C@H]1C(=O)NCC(=O)N[C@@H](Cc1ccccc1)C(=O)N[C@@H](CO)C(=O)N1CCC[C@H]1C(=O)N[C@@H](Cc1ccccc1)C(=O)N[C@@H](CCCNC(=N)N)C(N)=O	-3%	·	·	·	-9	·
CC(=O)Nc1ccn(C2COC(COC(=O)c3ccccc3)O2)c(=O)n1 (centres undefined)	·	·	·	-1%	·	·
O=C(c1cccc(F)c1)N1CCC[C@@]2(CCN(C(c3ccccc3)c3ccccc3)C2)C1	-26%	·	·	·	17	·
CCC(=O)NC(c1cccs1)c1cc([N+](=O)[O-])c2cccnc2c1O (centres undefined)	11%	-83*	-85*	11%	-1	4%
COc1cc(/C=N/NC2=NCCCCC2)ccc1O	·	2	-5	0%	1	2%
CN(CCO)c1nc2c(c(=O)n(Cc3ccc(Cl)cc3)c(=O)n2C)n1C	-12%	-20	-1	8.9µM*	-1	0%
COc1ccccc1-c1nn(CCC(=O)Nc2cccc(C(C)=O)c2)c2nc(C)cc(C)c12	·	·	·	3%	·	·
CC(=NNc1nc2ccccc2s1)c1ccncn1	·	-78*	?	11%	·	·
c1ccc(-c2nc3ccccn3c2NC2CCCC2)nc1	-17%	-67*	?	-15%	-3	30%
